Reference: PubChem BioAssay AID1918 (Vanderbilt High Throughput Screening Facility, 2009)
Screen size: about 130,000 compounds; about 2,500 (1.9%) were called active. The full list was thinned out, with actives kept by preference. Values without a mark were called inactive.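 How the source made its calls: active means signal ratio slope over the read window, or its plate-corrected B-score, at least 3 SD from the plate mean, either direction; inactive means the rest.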

Each molecule was assayed against ATP-sensitive inward rectifier potassium channel 1 (Homo sapiens) (UniProt P48048) (assay: Kir1.1 channel activity modulation, library screen – cell-based, thallium flux, MLSMR library, primary screen (AID 1918;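 further: B-score of the F/F0 ratio slope over 7 to 12 s after thallium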)). Conditions: Tet-inducible ROMK, thallium flux fluorescence; at 10 µM; actives lie on both sides.
Sequence of ATP-sensitive inward rectifier potassium channel 1 (Homo sapiens) (P48048 whole entry, looked up): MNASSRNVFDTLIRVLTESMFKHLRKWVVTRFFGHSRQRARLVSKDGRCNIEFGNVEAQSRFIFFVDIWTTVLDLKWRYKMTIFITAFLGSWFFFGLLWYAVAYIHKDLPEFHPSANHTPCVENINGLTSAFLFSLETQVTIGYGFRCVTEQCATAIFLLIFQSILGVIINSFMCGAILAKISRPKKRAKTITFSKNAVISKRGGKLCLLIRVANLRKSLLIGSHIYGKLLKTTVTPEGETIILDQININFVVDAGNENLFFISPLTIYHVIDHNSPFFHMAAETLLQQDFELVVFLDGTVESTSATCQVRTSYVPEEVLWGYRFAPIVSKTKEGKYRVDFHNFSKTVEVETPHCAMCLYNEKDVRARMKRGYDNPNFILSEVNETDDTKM
With COc1ccc(C2=CC(c3cccc(OC)c3)n3nnnc3N2)cc1 (stereo not given) the B-score was -4.22 (active).
In the case of Cc1cccc(N2CCN(C(c3ccc(N(C)C)cc3)c3nnnn3C(C)(C)C)CC2)c1C (stereo not given), the B-score is reported as -2.94 (active).
Cc1ccc2nc(COc3ccc(N(C)S(=O)(=O)c4ccccc4)cc3)cc(=O)n2c1 showed a B-score of 0.648.
For O=C(Nc1ccc(N2C(=O)c3cccc4cccc(c34)C2=O)cc1)c1ccc(N2CCCCC2)c([N+](=O)[O-])c1, the B-score was -0.618.
For COc1cccc(C2Nc3cccc4cccc(c34)N2)c1, the B-score was -0.051.
Work on CSc1cccc(NC(=S)N(C(C)C)C(C)c2ccccn2)c1 (stereo not given) yielded a B-score of -0.872.
Molecule Nn1c(SCC(=O)Nc2nccs2)nncc1=O has a B-score of 1.33.
Molecule Cc1ccccc1NC(=S)NNC(=O)c1cccc(Br)c1 has a B-score of -1.36.
In the case of C/C(=N\N1CCN(Cc2ccc(C)cc2)CC1)c1ccco1, the B-score is reported as -0.228.
Molecule CN(C)c1cc(-c2ccc(F)cc2)oc(=O)c1Cl has a B-score of 0.334.
For COc1ccc(CCNC(=O)CC2SC(=Nc3cc(C)cc(C)c3)NC2=O)cc1OC (stereo not given), the B-score was -0.14.
Work on COc1ccccc1-n1ccnc1SCC(=O)NC(C)(C)C yielded a B-score of -0.243.
CCOCCCNCc1cc(Br)ccc1OCC gave a B-score of -0.61.
In the case of CCOC(=O)c1sc(=S)n2c1[nH]c(=O)c1ccc(C(=O)OC)cc12, the B-score is reported as 6.64 (active).
CC(Nc1nc(N2CCOCC2)nc2ccccc12)c1ccccc1 (stereo not given) gave a B-score of -0.474.
In the case of Cc1ccc(C(=O)O)cc1NC(=O)c1ccc(Cn2nc(C)c(Cl)c2C)o1, the B-score is reported as -0.188.
CCN(CC)C(=O)CN(c1cccc([N+](=O)[O-])c1)S(=O)(=O)c1ccccc1 was tested, and the B-score was 0.165.
In the case of O=C(Nc1ccccc1Cl)/C(Cl)=C(\Cl)S(=O)c1ccccc1 (stereo not given), the B-score is reported as -4.2 (active).
Work on S=C(NCc1ccco1)Nc1ccc2c(c1)OCCO2 yielded a B-score of 0.904.
Molecule COc1cccc(CC(=O)N2CCCC(CCC(=O)N3CCN(c4ccccn4)CC3)C2)c1 (stereo not given) has a B-score of 0.339.
COCCNC(=O)CCCn1c(=O)c2ccccc2n(Cc2cccc([N+](=O)[O-])c2)c1=O showed a B-score of -1.13.
Cc1cc(C)n(CC(=O)Nc2ccc([N+](=O)[O-])cc2)n1 showed a B-score of 0.748.
For CC(=O)Nc1ccc(NC(=O)CSc2nnc(COc3ccccc3C)n2CC2CCCO2)cc1 (stereo not given), the B-score was -0.134.
For Cc1[nH]n(-c2ccc(Cl)cc2)c(=O)c1/C=N/n1c(C)nc2ccccc2c1=O, the B-score was -0.843.
c1ccc2c(c1)CSc1sccc1C2=C1CCNCC1 was tested, and the B-score was -2.98 (active).
For C=CCn1c(-c2sc(-c3ccccc3)nc2C)n[nH]c1=S, the B-score was -0.143.
For Cc1ccc(-n2[nH]c(C)c(/C=N/N3C(=O)c4cccc5cccc(c45)C3=O)c2=O)cc1, the B-score was 3.89 (active).
In the case of COC(=O)COc1ccc(C2NC(=O)NC(C)=C2C(=O)NCc2ccccc2)cc1OC (stereo not given), the B-score is reported as 0.834.
Cc1cccc(NC(=O)CSc2nnc(CCNC(=O)OC(C)(C)C)o2)c1C showed a B-score of 0.146.
With COc1cc2c(cc1O)C(SC)=NC(C)(C)C2 the B-score was -6.55 (active).
CN(Cc1ccccc1)Cc1ccccc1F gave a B-score of 0.0291.
With N#C/C(=C\c1ccccc1C(F)(F)F)C(=O)Nc1ccccc1F the B-score was -4.23 (active).
C(=N\N1CCN(c2ccccn2)CC1)/C1=C(N2CCOCC2)C(=C/c2ccccc2)/CC1 was tested, and the B-score was -0.00313.
With CCOC(=O)c1ccc(-c2ccc(C(=O)Nc3cccnc3)o2)cc1 the B-score was 0.149.
O=C(Cc1ccc(Br)cc1)N1CCN(c2ccccn2)CC1 was tested, and the B-score was -2.13 (active).
In the case of COc1ccc(S(=O)(=O)NCC2CCCN(C(=O)c3occc3C)C2)cc1 (stereo not given), the B-score is reported as -0.286.
For Cc1ccccc1N1CCN(CCCOc2ccc3c(C)cc(=O)oc3c2)CC1, the B-score was -4.08 (active).
Work on Cc1cccc(NC(=O)c2ccc3nsnc3c2)c1C yielded a B-score of 0.488.
Molecule O=C1[C@@H]2C(c3cccnc3)=NO[C@@H]2C(=O)N1c1ccc(Cl)cc1Cl has a B-score of 0.0407.
Molecule Cc1cccc2cc(C#N)c(N3CCCC3)nc12 has a B-score of -0.0822.
For CCC(c1nnnn1C1CCCC1)N(Cc1cccs1)Cc1cc2cccc(C)c2[nH]c1=O (stereo not given), the B-score was -3.89 (active).
CC(C)C(c1nnnn1Cc1ccccc1)N1CCC(C(N)=O)CC1 (stereo not given) gave a B-score of 0.519.
COc1ccc(CC(=O)NC(C)CCc2ccccc2)cc1 (stereo not given) gave a B-score of -0.201.
Work on Cc1csc(NC(=O)CSc2ccc(-c3ccc(F)cc3)nn2)n1 yielded a B-score of -0.896.
For CC(NC(=O)CC1SC(N)=NC1=O)c1ccccc1 (stereo not given), the B-score was 1.24 (active).
With Cc1cc([N+](=O)[O-])nn1CCCC(=O)Nc1cccnc1Cl the B-score was 0.471.
For Cc1ccc(CNC(=O)CC2Sc3ccccc3NC2=O)cc1 (stereo not given), the B-score was 1.17 (active).
COc1ccc(/C=N/S(=O)(=O)c2ccccc2)cc1OC was tested, and the B-score was -0.975.
In the case of CC12CN(Cc3ccccc3)CC(C)(CN(Cc3ccccc3)C1)C2=NO, the B-score is reported as -3.21 (active).
COc1ccc(NC(=O)c2ccccc2CC[N+](=O)[O-])cc1 gave a B-score of 0.216.
O=C(NC1CC1)C1CCCN(C(=O)NC2CCCCC2)C1 (stereo not given) was tested, and the B-score was 0.0365.
Work on Cc1cccc(OP(=O)(Nc2c(C)n(C)n(-c3ccccc3)c2=O)Oc2cccc(C)c2)c1 yielded a B-score of -0.868.
Work on CCOC(=O)NC(=O)/C(C#N)=C\c1ccccc1 yielded a B-score of -1.48.
For CS(=O)(=O)N(CC(=O)N/N=C/c1ccccn1)c1ccc(Oc2ccccc2)cc1, the B-score was -0.000176.
In the case of CC(=O)Nc1ccc(OCCC[n+]2cccc(C(=O)[O-])c2)cc1, the B-score is reported as 0.158.
Molecule Cc1ccc(SCCC(=O)NCc2ccccn2)cc1 has a B-score of -0.142.
Work on CC(C)OC(=O)C(C#N)c1nc2ccccc2nc1N1CCN(Cc2ccc3c(c2)OCO3)CC1 (stereo not given) yielded a B-score of -0.0869.
Work on NC(=O)C1(C(N)=O)OC1c1ccc(Cl)cc1Cl (stereo not given) yielded a B-score of 0.219.
With COc1cccc(-n2c(=S)sc3c(=O)n(-c4ccccc4OC)c(SCC4OCCO4)nc32)c1 the B-score was 0.408.
In the case of CC1=C/C(=N\S(=O)(=O)c2ccccc2)C(C(C)C)=CC1=O, the B-score is reported as -2.34.
